Drawing on PubChem BioAssay (NCATS), this text covers cell viability, % of control (lower = more cytotoxic) and viability (% of control) for 14 compounds.

The first assay in a line: High-throughput drug toxicity screening in the BPDCN cell line Gen2.2 (AID 1224824).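 Note: cells exposed to compounds for 48 h before reading.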 To be noted: Gen2.2 BPDCN cells; at 45.8 µM (top of the series) unless noted. A digest of the protocol:
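CellTiter-Glo luminescence after 48 h compound exposure of Gen2.2 cells; percent activity set with DMSO as 100% and bortezomib (9.2 uM final) as 0%. Cells seeded at 500 per well, RPMI + 10% FBS, 37 °C.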
Consider `CCCCCCCCCCCCc1ccc(S(=O)(=O)Nc2nncs2)cc1`, for which the cell viability, % of control (lower = more cytotoxic) is 86%.
With `COc1ccc(C(C)=O)c(O)c1`, the cell viability, % of control (lower = more cytotoxic) was found to be 146%.
`O=C(C=Cc1ccc(CN(CCO)CCc2c[nH]c3ccccc23)cc1)NO`: the cell viability, % of control (lower = more cytotoxic) was determined as 4.89%.
Same read-out and setting: to `COc1cc(C)c(C=CC(C)=CC=CC(C)=CC(=O)O)c(C)c1C` belongs 336%.
Regarding `C[C@H](O)[C@@H]1C(=O)N2C(C(=O)O)=C(S[C@@H]3CN[C@H](CNS(N)(=O)=O)C3)[C@@H](C)[C@@H]12`, the cell viability, % of control (lower = more cytotoxic) turned out to be 119%.
Take `C#C[C@]1(O)CC[C@@H]2[C@@H]3CCC4=CC(=O)CC[C@@H]4[C@H]3CC[C@@]21CC`: the cell viability, % of control (lower = more cytotoxic) was determined as 146%.

The next assay in a line: High-throughput drug toxicity screening in the BPDCN cell line Cal-1 (AID 1224825). To be noted: Cal-1 BPDCN cell viability, qHTS; at 45.8 µM (top of the series) unless noted. A digest of the protocol:
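500 Cal-1 cells/well, RPMI + glutamine + 10% FBS (phenol red-free); cpd added by pin tool; 48 h, 37C, 5% CO2; CTG 15 min RT, lumi read. Normalised: DMSO 100%, bortezomib 9.2 uM 0%.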
A general note: In qHTS, concentration-response curves come from the screen itself.
In the case of `O=C(O)CCCCCC(=O)NN=C1CCCC1`, the viability (% of control) was 105%.
Same read-out and setting: the result for `CC(C)(C)[N+]([O-])=Cc1ccc(S(=O)(=O)O)cc1S(=O)(=O)O` reads 111%; that for `C[C@@]12C[C@@]3(O)O[C@@H](O1)[C@]1(COC(=O)c4ccccc4)[C@@H]3C[C@@]12O[C@@H]1O[C@H](CO)[C@@H](O)[C@H](O)[C@@H]1O`, 109%; that for `Cc1cncc2cccc(S(=O)(=O)N3CCCN(C(=O)CN)C[C@@H]3C)c12`, 36.2%.
As to `O=C(O)C=Cc1ccc(Cn2ccnc2)cc1`, the viability (% of control) worked out at 124%.
Same read-out and setting: the result for `O=C(CN1C(=O)C2(CCCC2)NC[C@H]1c1cc(F)cc(F)c1)Nc1ccc2c(c1)C[C@@]1(C2)C(=O)Nc2ncccc21` reads 107%.
On to `CCN1CCN(C(=O)N[C@H](C(=O)N[C@@H]2C(=O)N3C(C(=O)O)=C(CSc4nnnn4C)CS[C@@H]23)c2ccc(O)cc2)C(=O)C1=O`, for which the viability (% of control) was determined as 113% [at 15.3 µM].
Turning to `Cc1ccc(-n2[nH]c(C)c(N=Nc3cccc(-c4cccc(C(=O)O)c4)c3O)c2=O)cc1C`, the viability (% of control) is 28.2%.
